Results from PubChem BioAssay (EPA / NIEHS).
Records with an inconclusive call do not appear. Active and inactive are the calls of the source. How the source made its calls, unless noted: active means hit-call score of the fitted dose curve at least 0.9, where 1 is the maximum; inactive means score below 0.9.

What was measured:
[1] = CCTE_Shafer_MEA_acute_burst_number: CCTE's Neural Acute Assay for Single-Electrode Bursts, Shafer Lab (AID 2284013)
In short: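 Burst totals were derived with adaptive spike detection (8x rms threshold) on filtered signals from rat cortical cultures; change relative to pre-treatment baseline after 40-min compound exposure (0.03-40 uM) was fitted in the negative direction against DMSO.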

[2] = CCTE_Shafer_MEA_acute_burst_duration_mean: CCTE's Neural Acute Assay for Mean Burst Duration, Shafer Lab (AID 2284014);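 further: hits are decreases in mean burst duration relative to DMSO controls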
In short: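 Acute exposure of mature rat cortical networks (DIV 13 or 15) grown on microelectrode arrays to 0.03-40 uM compound. Mean burst duration compared with the 40-min pre-dose baseline over a 40-min post-dose recording at 37 C.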

[3] = CCTE_Shafer_MEA_acute_per_burst_spike_number_mean: CCTE's Neural Acute Assay for Average Number of Spikes Per Burst, Shafer Lab (AID 2284015);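 further: hits are decreases in mean spikes per burst versus baseline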
In short: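 Read-out: percent change in mean spikes per burst, each well's post-exposure 40-min recording versus its own 40-min baseline. Rat cortical cultures, DIV 13 or 15, compounds 0.03-40 uM; DMSO is negative control, loss-of-signal fitting.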

[4] = CCTE_Shafer_MEA_acute_interburst_interval_mean: CCTE's Neural Acute Assay for Mean Interburst Interval, Shafer Lab (AID 2284016);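 further: percent change of mean interburst interval versus each well's own pre-dose baseline; curves fitted for decrease in interburst interval relative to DMSO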
In short: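 Rat cortical cultures, DIV 13/15; 20 min equilibration, 40 min baseline, compound 0.03-40 uM, 40 min re-recording, 37 C. Spikes detected at 8x rms noise (300-5000 Hz band-pass). Endpoint: % change in interburst interval, fitted in loss direction vs DMSO.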

[5] = CCTE_Shafer_MEA_acute_burst_percentage_mean: CCTE's Neural Acute Assay for Percentage of Spikes in a Burst, Shafer Lab (AID 2284017);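 on AC50: curve fitted for loss of signal so potency reflects decreased burst percentage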
In short: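 Rat cortical cultures, DIV 13/15, 37 C. Spikes detected at 8x rms noise (300-5000 Hz band-pass). Burst spikes/total spikes averaged across electrodes per well; % change post- vs pre-treatment (40 min each), loss-of-signal fit vs DMSO.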

[6] = CCTE_Shafer_MEA_acute_burst_percentage_std: CCTE's Neural Acute Assay for Standard Deviation of Burst Percentage, Shafer Lab (AID 2284018);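 further: fitted in the negative direction so actives lower burst percentage SD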
In short: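 Primary rat cortical neurons on 16-electrode MEA wells were recorded 40 min at baseline (DIV 13 or 15), then 40 min after compound (0.03-40 uM), at 37 C. Well value is SD across electrodes of spikes-in-bursts/total spikes; endpoint is percent change, DMSO-referenced.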

[7] = CCTE_Shafer_MEA_acute_per_network_burst_spike_number_mean: CCTE's Neural Acute Assay for Average Number of Spikes in a Network Burst, Shafer Lab (AID 2284019)
In short: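 Acute exposure of rat primary cortical networks (DIV 13/15) on MEAs; adaptive spike detection at 8x rms noise, 37 C. Percent change in spikes per network burst after 40 min with compound (0.03-40 uM), negative direction vs DMSO.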

[8] = CCTE_Shafer_MEA_acute_per_network_burst_spike_number_std: CCTE's Neural Acute Assay for Standard Deviation of Number of Spikes in a Network Burst, Shafer Lab (AID 2284020);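 further: fitted for decrease in spike-number SD versus DMSO so actives lower it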
In short: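 Acute MEA exposure, rat cortical neurons, 0.03-40 uM. Per-well % change versus own baseline; DMSO as negative control.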

[9] = CCTE_Shafer_MEA_acute_per_network_burst_electrodes_number_mean: CCTE's Neural Acute Assay for Mean Number of Electrodes in a Network Burst, Shafer Lab (AID 2284021);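 further: curves fitted for decreases only so hits reduce electrodes per burst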
In short: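 Rat primary cortical neurons on 48-well MEAs, DIV 13 or 15, were treated at 0.03-40 uM. Spikes were detected at 8x rms noise and recorded at 37 C. The mean electrodes per network burst in a 40 min exposure recording was expressed as percent change from a 40 min baseline.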

[10] = CCTE_Shafer_MEA_acute_network_burst_percentage: CCTE's Neural Acute Assay for Percentage of Network Bursts, Shafer Lab (AID 2284022);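 further: curves fitted for loss so actives lower network burst percentage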
In short: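 Rat primary cortical neuron networks on 48-well MEA plates, DIV 13 or 15, treated acutely with compound (0.03-40 uM, at least three wells). Percent of spikes within network bursts compared between 40-min recordings before and during exposure at 37 C, expressed as percent change.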

[11] = CCTE_Shafer_MEA_acute_cross_correlation_area: CCTE's Neural Acute Assay for Area of Cross Correlation, Shafer Lab (AID 2284024);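 further: curves fitted for loss of cross-correlation area so actives lower synchrony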
In short: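 Rat primary cortical neurons on 48-well MEA, DIV 13 or 15; compounds 0.03-40 uM. Baseline and post-exposure 40 min recordings at 37 C; percent change in area under pooled inter-electrode cross-correlation near zero lag, relative to DMSO.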

[12] = CCTE_Shafer_MEA_acute_cross_correlation_HWHM: CCTE's Neural Acute Assay for Cross Correlation at Half Width at Half Maximum, Shafer Lab (AID 2284026);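 further: percent change per well from pre-dose baseline in spike cross-correlogram half width; hits are a decrease in cross-correlogram half width relative to DMSO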
In short: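 Rat primary cortical neurons on 48-well MEA plates; 40-min baseline and 40-min post-exposure recordings at 37 C on DIV 13 or 15, compounds 0.03-40 uM. Spikes detected at 8x rms noise; percent change in cross-correlogram HWHM per well vs baseline.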

[13] = CCTE_Shafer_MEA_acute_synchrony_index: CCTE's Neural Acute Assay for Synchrony, Shafer Lab (AID 2284027);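 further: network synchrony index of spontaneous spiking in primary rat cortical neurons on MEAs; fitted for loss of signal so actives lower synchrony relative to DMSO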
In short: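 The synchrony index is taken as percent change per well between a 40 min baseline and a 40 min recording with compound (0.03–40 uM), at 37C. Rat cortical cultures on multiwell MEAs at DIV 13 or 15, spike threshold 8× rms noise.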

[14] = CCTE_Shafer_MEA_dev_firing_rate_mean: CCTE's Neural Network Formation Assay for Mean Firing Rate, Shafer Lab (AID 2284031);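 on AC50: curve fitted for loss of firing so AC50 reflects decreased mean firing rate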
In short: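 Spike frequency (spikes/recording length, averaged over active electrodes) was recorded on days 5, 7, 9 and 12 and collapsed to AUC; rat cortical cultures received compound continuously over 12 days of network development.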

[15] = CCTE_Shafer_MEA_dev_per_burst_spike_percent: CCTE's Neural Network Formation Assay for Percent of Spikes in a Burst, Shafer Lab (AID 2284032);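 on AC50: fitted as a decrease in burst spike percentage below DMSO baseline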
In short: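 Value is trapezoidal AUC over recordings on days 5, 7, 9 and 12 of the well-mean fraction of spikes falling in single-electrode bursts; rat cortical cultures exposed continuously from plating, treatment renewed DIV 5 and 9, fitted downward against DMSO.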

[16] = target: Estrogen receptor (Homo sapiens) (UniProt P03372); assay: CCTE_Deisenroth_AIME_96WELL_LUC_Active: CCTE's 96-well Estrogen Receptor Transactivation Assay with AIME metabolic competence (ERTA luciferase; metabolism positive), Deisenroth Lab (AID 2284023; active means hit-call score of the fitted dose curve at least 0.9, where 1 is the maximum)
Estrogen receptor (Homo sapiens), sequence (P03372 whole entry, looked up): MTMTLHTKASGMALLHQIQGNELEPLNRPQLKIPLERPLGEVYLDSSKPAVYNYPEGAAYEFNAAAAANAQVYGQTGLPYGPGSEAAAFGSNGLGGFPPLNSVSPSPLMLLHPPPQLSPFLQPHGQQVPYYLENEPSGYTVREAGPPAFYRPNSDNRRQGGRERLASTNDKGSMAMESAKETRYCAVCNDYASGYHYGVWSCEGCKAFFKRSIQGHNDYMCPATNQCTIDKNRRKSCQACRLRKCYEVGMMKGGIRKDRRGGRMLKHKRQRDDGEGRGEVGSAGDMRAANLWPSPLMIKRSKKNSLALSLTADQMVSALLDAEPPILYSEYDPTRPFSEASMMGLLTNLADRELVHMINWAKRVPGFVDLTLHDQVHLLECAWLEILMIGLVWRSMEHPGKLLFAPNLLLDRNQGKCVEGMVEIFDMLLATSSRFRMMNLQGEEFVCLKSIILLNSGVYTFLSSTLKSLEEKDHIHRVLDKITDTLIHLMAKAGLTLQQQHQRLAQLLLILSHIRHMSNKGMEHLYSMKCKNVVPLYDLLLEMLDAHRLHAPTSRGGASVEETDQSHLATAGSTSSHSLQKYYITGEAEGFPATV
In short: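 Metabolism-positive mode: induced rat hepatic S9 in alginate microspheres conditions test solutions (0.002 - 200 uM, 10 points) for 2 hours. VM7Luc4E2 ER luciferase reporter cells then exposed 24 h; positive-direction fit against 17beta-estradiol, n=4 typical.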

[17] = target: Estrogen receptor (Homo sapiens) (UniProt P03372); assay: CCTE_Deisenroth_AIME_96WELL_LUC_Inactive: CCTE's 96-well Estrogen Receptor Transactivation Assay without AIME metabolic competence (ERTA luciferase; metabolism negative), Deisenroth Lab (AID 2284025; active means hit-call score of the fitted dose curve at least 0.9, where 1 is the maximum)
In short: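 Metabolism-negative arm: chemicals (0.002–200 uM, 10 points) incubated 2 h with alginate-water microspheres, then medium moved onto VM7Luc4E2 cells for 24 h luciferase read-out. Positive direction vs 17beta-estradiol; n≥4 experiments.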

[18] = target: Estrogen receptor (Homo sapiens) (UniProt P03372); assay: CCTE_Deisenroth_AIME_384WELL_LUC_Active: CCTE's 384-well Estrogen Receptor Transactivation Assay with AIME metabolic competence (ERTA luciferase; metabolism positive), Deisenroth Lab (AID 2284030; active means hit-call score of the fitted dose curve at least 0.9, where 1 is the maximum)
In short: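 Chemicals (10-point, 0.002-200 uM) were first incubated 2 hours with alginate-immobilized induced male Sprague Dawley rat liver S9. The conditioned medium was then applied to VM7Luc4E2 cells for 24 hours, with ER luciferase induction read by luminescence relative to 17beta-estradiol.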

Measured: AC50

CC(C)Oc1cc(-n2nc(C(C)(C)C)oc2=O)c(Cl)cc1Cl
inactive: [1] | [2] | [3] | [5] | [6] | [7] | [8] | [9] | [10] | [11] | [12] | [13]
active: [4] 4.16 µM

CCOc1cc(Oc2ccc(C(F)(F)F)cc2Cl)ccc1[N+](=O)[O-]
active: [14] 12.8 µM | [15] 12.8 µM

CCCN(CCC)c1c([N+](=O)[O-])cc(S(N)(=O)=O)cc1[N+](=O)[O-]
inactive: [2] | [3] | [6] | [7] | [8] | [9] | [10] | [11]
active: [1] 4.69 µM | [4] 5 µM | [5] 5 µM | [12] 10.5 µM | [13] 5 µM

CCCCNC(=O)n1c(NC(=O)OC)nc2ccccc21
active: [15] 15 µM
inactive: [14]

CN(C)C(=S)SSC(=S)N(C)C
active: [14] 0.00736 µM | [15] 0.0103 µM

CCNc1nc(Cl)nc(NC(C)C)n1
inactive: [1] | [2] | [3] | [4] | [6] | [7] | [8] | [9] | [10] | [16] | [11] | [17] | [14] | [15]
active: [5] 13.9 µM | [12] 11.8 µM | [13] 20 µM

CC(Oc1ccc(Cl)cc1Cl)C(=O)O (centres undefined)
inactive: [1] | [2] | [3] | [4] | [5] | [6] | [7] | [8] | [9] | [10] | [11] | [12] | [13] | [18]

CNC(=O)ON=CC(C)(C)SC
inactive: [1] | [2] | [3] | [4] | [5] | [6] | [7] | [8] | [9] | [10] | [11] | [12] | [13] | [14] | [15]

CON(C)C(=O)Nc1ccc(Cl)c(Cl)c1
inactive: [1] | [2] | [3] | [4] | [7] | [8] | [9] | [10] | [11]
active: [5] 8.54 µM | [6] 0.649 µM | [12] 6.23 µM | [13] 6.56 µM

CC1COC(Cn2cncn2)(c2ccc(Oc3ccc(Cl)cc3)cc2Cl)O1 (centres undefined)
active: [1] 5.26 µM | [5] 4.77 µM | [6] 36.6 µM | [8] 3.5 µM | [12] 4.15 µM | [13] 11.5 µM
inactive: [2] | [3] | [4] | [7] | [9] | [10] | [11]
